# TDP-43 yeast inh: TDP-43 toxicity inhibition in yeast; TDP-43 expressing yeast growth rescue, BacTiter-Glo, 24 h; Potency, µM (doses to about 46.1 µM), hits mostly activators; actives 1.8% (n = 410,000); also: nearly all actives have a fitted effect of over 50% in size
#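 Galactose-induced TDP-43 yeast, OD600=0.02, compound pinned; 24 hr, 30 deg C; BacTiter-Glo luminescence for growth. Inhibitors of TDP-43 toxicity read as activators.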
# Mito fusion yeast: mitochondrial division inhibition or fusion activation; S. cerevisiae fusion-defective mutant growth rescue, CellTiterGlo 48 h; Potency, µM (titrated, usually from 46.1 µM), usual class: activators; actives 0.23% (n = 320,000); also: nearly all actives have a fitted effect of over 45% in size
#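 Yeast fusion mutant, YPEG (non-fermentable carbon), compound, 48 h at 37C non-permissive; CellTiterGlo added, 10 min RT, luminescence read. Rescued growth = division inhibition.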
# aSyn rescue: inhibitors of alpha-synuclein toxicity in yeast; actives 0.14% (n = 370,000); Yeast expressing alpha-synuclein, growth rescue, BacTiter-Glo, 24 h; Potency, µM (doses to about 46.1 µM), actives largely listed as activators; AID 652106; also: nearly all actives have a fitted effect of over 65% in size
#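 Readout is rescue of growth in alpha-synuclein-expressing yeast, so inhibitors of toxicity appear as activators. Growth after 24 hr at 30 deg C in galactose medium is quantified by luminescence.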
# FUS yeast rescue: rescues growth of FUS-expressing yeast. S. cerevisiae FUS-expressing, growth rescue, OD600, 24 h. actives 0.24% (n = 390,000). Potency, µM (highest dose often 76.6 µM), usual class: activators; also: nearly all actives have a fitted effect of over 55% in size
#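 Galactose (2%) drives FUS expression in yeast precultured in raffinose; seeding density OD 0.005. Test compounds incubated 24hr at 30C and 99% humidity before absorbance at 600 nm was measured.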
# Abeta yeast res: restores growth of yeast expressing A-beta42 peptide; AID 1347071; Potency, µM (doses to about 46.1 µM), actives largely listed as activators; yeast expressing A-beta42, growth rescue, OD600, 48 h; response scale: 0% DMSO, 100% iron-clioquinol control; actives 0.063% (n = 410,000); also: nearly all actives have a fitted effect of over 55% in size
#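 Yeast growth medium received pinned compounds, then yeast cells expressing toxic A-beta were added; plates incubated at 30 C for 48 hr. Growth read as absorbance at 600 nm, normalized to DMSO and equimolar FeCl3 plus clioquinol controls.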
# Hits are given with their value; n = inactive; u = inconclusive; x = not tested or not shown; [ ] = dose if it differs, or a comment. Compounds with a hit are over-represented: about 2.2% of the library has one in this group of screens. Calls follow the shape of the dose curve; as a rule, active = well fitted curve in the direction sought with a large enough effect; inconclusive = small, poorly fitted or top-dose-only effect, or another doubt; inactive = no such curve, though single readings can be large; an effect the other way counts as inactive or inconclusive.
SMILES,TDP-43 yeast inh,Mito fusion yeast,aSyn rescue,FUS yeast rescue,Abeta yeast res
CN(C)N=Nc1ccc(/C=C2\C=Cc3ccccc32)cc1,x,x,n,x,x
O=C(c1cc(N2C(=O)C3C4CCC(C4)C3C2=O)ccc1Cl)N1CCN(c2ccc(F)cc2)CC1 (stereo not given),n,5.62µM,n,x,n
Cc1ccc(S(=O)(=O)c2nc(-c3cccs3)oc2SC(C)C)cc1,n,x,x,n,n
CC(C)S(=O)(=O)c1oc(-c2cccs2)nc1S(=O)(=O)c1ccc(F)cc1,8.91µM,x,x,n,n
CC(C)(C)c1cc(NCc2ccccn2)n2ncc(-c3ccc(Cl)cc3)c2n1,22.4µM,n,n,n,n
Nc1nc2ccccc2n1/N=C/c1ccc([N+](=O)[O-])s1,n,11µM,n,n,n
CCCC(=O)OC12CCCN(C1)/C(=C/c1ccc(Cl)cc1)C2 (stereo not given),x,x,x,n,x
Cc1ccc(Nc2ncc(C(=O)N3CCN(c4ccc(F)cc4)CC3)c3ccccc23)cc1Cl,13µM,x,x,n,n
N/C(=N\OC(=O)c1cccc2ccccc12)c1cccnc1,20µM,n,n,n,n
O=C(Oc1ccc(Cl)c2cccnc12)c1cccnc1,11µM,n,n,n,n
Cc1ccc(S(=O)(=O)N2CCCC2C(=O)N2CCc3ccccc3C2)cc1C (stereo not given),x,x,x,n,x
COC(=O)[C@]12C[C@H](CC(=O)NCCc3ccccc3OC)C(=O)N(CCC3=CCCCC3)C1=C[C@H](C1CCCC1)O[C@@H]2C,x,x,x,n,x
COc1ccc(C(=O)OCCN2CCN(C3CN(Cc4cn(Cc5cccc(C)c5)nn4)S(=O)(=O)C3)CC2)cc1OC (stereo not given),x,x,x,n,x
CN(C)CCCNc1cc(C(C)(C)C)nc2c(-c3ccc(Cl)cc3)cnn12,n,n,n,n,n
Cc1c(NC(=O)c2sc3c([N+](=O)[O-])cccc3c2Cl)cccc1-c1nc2ccccc2o1,n,x,x,n,n
CC(C)S(=O)(=O)c1oc(-c2ccc(F)cc2)nc1S(=O)(=O)c1ccccc1,12.6µM,x,x,n,n
CCOc1c2c(c(-c3ccc4c(c3)OCO4)c3cc(OC)c(OC)cc13)C(=O)OC2,x,x,n,x,x
CC1C(=O)N(Cc2cn(Cc3ccco3)nn2)CCS(=O)(=O)N1Cc1ccc(-c2ccc(Cl)cc2)cc1 (stereo not given),35µM,x,n,u,n
CCOC(=O)[C@@H]1[C@H]2COc3ccc(Br)cc3[C@@H]2N2C(=O)N(c3ccc(C)cc3)C(=O)[C@]12C,n,n,n,u,n
O=C1c2ccccc2N2C(=O)c3ccccc3C2N1Cc1ccccc1 (stereo not given),n,n,n,n,n
CCOCCc1nnc(NC(=O)C(=O)c2cc(C)n(-c3ccc(C)c(C)c3)c2C)s1,u,x,x,u,n
O=C(c1ccc(Cl)c([N+](=O)[O-])c1)N1CCN(c2ccccn2)CC1,n,n,n,x,n
O=C(O)c1ccc(SCc2ccccc2)nc1,13µM,x,n,n,n
Cn1nc(C(=O)NCc2ccc(Cl)cc2)c2c1-c1ccccc1SC2,n,x,x,n,n
COC[C@@H]1CCCN1c1ccc2c(c1)O[C@H](COCc1ccccc1)CN([C@H](C)c1ccccc1)S2(=O)=O,n,x,n,n,n
SMILES,TDP-43 yeast inh,Mito fusion yeast,aSyn rescue,FUS yeast rescue,Abeta yeast res
Cc1ccc(/C=C/C(=O)O)cc1S(=O)(=O)N1CCCc2ccccc21,u,n,n,n,n
Cc1cc(C)c2c(N)c(C(=O)c3ccccc3)oc2n1,n,n,n,n,n
CCn1cc(Br)c(C(=O)Nc2ccc(Cl)cc2Cl)n1,4.47µM,n,n,n,n
CCn1c(-c2cccnc2Cl)nc2cc(Cl)c(Cl)cc21,u,n,n,n,n
CC1CCCN(c2nc3c(c(=O)n(C)c(=O)n3C)n2Cc2ccccc2)C1 (stereo not given),17.8µM,n,n,n,n
COc1cccc(/C=N/NC(=O)C[n+]2ccccc2)c1OC,n,n,n,n,n
COC(=O)[C@]12C[C@H](CC(=O)N3CCSCC3)C(=O)N(Cc3ccco3)C1=C[C@H](C(C)C)O[C@@H]2C1CC1,x,x,x,n,x
Cc1ccc(Cn2c(C)c3cnn(CC(=O)N4CCN(c5ccc(F)cc5)CC4)c(=O)c3c2C)cc1,16µM,x,x,u,n
Brc1ccc(Nc2c3c(nc4nncn24)CCC3)cc1,12.6µM,x,x,n,n
CC(NC(=O)c1nn(C)c2c1CSc1ccccc1-2)c1ccccc1 (stereo not given),18µM,x,x,u,n
Cc1csc(NC(=O)CCCc2cccs2)n1,n[9.22 µM],n,n,n,n
S=C(Nc1ccccc1)OC1CCC12CCC(c1ccccc1)CC2 (stereo not given),x,x,x,n,x
CCOC(=O)CC[C@@]1(C(=O)OCC)C[C@@H](CC(=O)NCc2ccc(OC)c(OC)c2)C(=O)N2CCCC=C21,x,x,x,n,x
NNC(=O)c1nc(-c2ccccc2)n2c1CCCCC2,n,n,n,n,n
OC(CN1CCC(Cc2ccc(F)cc2)CC1)c1ccc(Cl)cc1 (stereo not given),x,2.9µM,n,x,x
N#CC1c2ccccc2-c2ccccc2N1C(=O)c1ccccc1 (stereo not given),28µM,x,22µM,n,n
COc1cc2nc(C3CCC3)nc(N3CCN(c4ccccn4)CC3)c2cc1OC,n,x,n,n,n
COc1ccc(CCC[C@H](CCC(=O)N(c2ccccc2)c2ccccc2)CCc2ccccc2)cc1,x,x,x,n,x
CNc1ccccc1/C(O)=C(\C#N)C(=O)NCc1cccc2ccccc12,x,x,x,n,x
CCOC(=O)c1ccc(OCC2c3cc(OC)c(OC)cc3CCN2C(=O)Cc2ccc(F)cc2)cc1 (stereo not given),20µM,x,n,13µM,n
CN(CC(=O)Nc1ncn[nH]1)S(=O)(=O)c1cc(Cl)ccc1Cl,n,n,n,n,n
COC(=O)C/C=C/[C@@H](C)[C@H](NC(=O)OCC(Cl)(Cl)Cl)c1ccc(-c2ccccc2)cc1,x,x,x,n,x
O=[N+]([O-])c1ccc(O)c(/C=N/Nc2ccccn2)c1,n,n,0.89µM,n,n
Cn1ncc(Cl)c1C(=O)N1CCN(c2ccc(Cl)c(Cl)c2)CC1,13µM,n,n,u,n
COc1ccc2c(c1)CC=C1C2CCC2(C)C(=O)C(=NO)CC12 (stereo not given),11µM,x,n,n,n
SMILES,TDP-43 yeast inh,Mito fusion yeast,aSyn rescue,FUS yeast rescue,Abeta yeast res
CC1(C)CC(=O)c2cc(C(=O)Nc3cccc4ccccc34)c(=O)[nH]c2C1,x,x,n,x,x
C[C@H](CCC(=O)N(c1ccccc1)c1ccccc1)CC1CCCCC1,x,x,x,n,x
CC(C)c1ccc(N(C)C(=O)Cc2c(C(=O)O)n(C)c3ccccc23)cc1,28µM,n,n,n,n
Cc1cccc(NC(=S)NC(=O)Cc2ccccc2)c1C,u,n,n,n,7.9µM
CC(=O)NC(Cc1c(F)c(F)c(F)c(F)c1F)C(=O)NCC(N)C(=O)c1ccccc1 (stereo not given),x,x,n,x,x
Cc1ccccc1N1C(=O)c2cccc3cccc(c23)C1=O,20µM,n,n,n,n
N/C(=N\OC(=O)c1ccc(F)cc1)c1ccc(Br)cc1,3.2µM,n,n,n,n
Cc1ccc(/C=C/C(=O)O)cc1S(=O)(=O)N1CCc2ccccc21,7.9µM,n,n,n,n
